This is a sample that favours compounds with a hit; in the whole collection about 2.6% have one here.
Exocytosis inh: lytic granule exocytosis inhibition | TALL-104 LAMP-1 surface exposure, flow cytometry; cells stimulated with thapsigargin and PMA | inhibition, % at 10 µM | actives 0.66% (n = 360,000) | AID 651702;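 active = inhibition above about 55%, limit read from the data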
ABHD5-PLIN5 inh: blocks binding of human ABHD5 to perilipin-5; Q00G26+Q8WTS1; Split G. princeps luciferase complementation, luminescence, 4 h; inhibition, % at 4 µM; actives 0.78% (n = 360,000);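 active = inhibition above the mean inhibition across every tested compound plus 3 SD, cut at about 22% in these data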;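 note: 0% = DMSO only wells and the 100% control is not disclosed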
PRMT1 inh: PRMT1 (human) inhibition, primary screen. Q99873. recombinant PRMT1, activity-based probe fluorescence polarization. inhibition, % at 2.79 µM. actives 1.3% (n = 370,000);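 active = inhibition above about 21% made by adding two undisclosed values, limit read from the data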
TLR9-MyD88 block: blocks human TLR9 binding to MyD88; AID 504734; inhibition, % at 4.98 µM; actives 0.21% (n = 340,000); Q9NR96+Q99836; CHO BLA complementation TLR9-MyD88, CCF4 FRET ratio;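 active = inhibition above the mean over all tested compounds plus 3 SD, cut at about 21% in these data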;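 note: 0% = DMSO only wells and 100% = clavulanate BLA inhibitor control wells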
TLR4-MyD88 BLA: TLR4-MyD88 interaction inhibition in cells | inhibition, % at 8.4 µM | actives 0.18% (n = 200,000) | HeLa CL3-4 TLR4/MyD88 BLA complementation, FRET ratio; in the data active = inhibition above about 25%;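 note: 0% = vehicle and 100% = reference inhibitor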
Target sequence (O00206 whole entry, looked up): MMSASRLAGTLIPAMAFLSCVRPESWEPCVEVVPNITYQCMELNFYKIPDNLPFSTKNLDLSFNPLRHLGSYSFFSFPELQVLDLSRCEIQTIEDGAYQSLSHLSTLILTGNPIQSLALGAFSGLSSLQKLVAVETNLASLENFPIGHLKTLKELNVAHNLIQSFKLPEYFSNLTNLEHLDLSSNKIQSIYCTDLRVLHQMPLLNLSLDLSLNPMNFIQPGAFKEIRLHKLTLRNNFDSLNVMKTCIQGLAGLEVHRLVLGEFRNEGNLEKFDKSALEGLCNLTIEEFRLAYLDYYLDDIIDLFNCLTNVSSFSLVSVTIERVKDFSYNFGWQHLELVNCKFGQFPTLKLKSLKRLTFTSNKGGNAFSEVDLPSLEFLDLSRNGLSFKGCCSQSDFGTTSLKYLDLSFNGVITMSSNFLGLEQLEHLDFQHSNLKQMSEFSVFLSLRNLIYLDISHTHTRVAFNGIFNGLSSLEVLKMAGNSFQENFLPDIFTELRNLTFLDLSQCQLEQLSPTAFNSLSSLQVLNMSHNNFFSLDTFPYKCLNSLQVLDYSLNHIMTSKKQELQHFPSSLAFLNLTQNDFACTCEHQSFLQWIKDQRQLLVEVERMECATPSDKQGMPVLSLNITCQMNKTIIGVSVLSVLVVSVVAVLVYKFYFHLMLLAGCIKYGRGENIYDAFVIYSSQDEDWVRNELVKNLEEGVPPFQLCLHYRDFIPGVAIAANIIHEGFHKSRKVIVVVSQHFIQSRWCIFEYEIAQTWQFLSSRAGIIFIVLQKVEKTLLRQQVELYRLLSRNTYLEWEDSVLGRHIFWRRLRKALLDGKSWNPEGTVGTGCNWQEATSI
Target sequence (Q99836 whole entry, looked up): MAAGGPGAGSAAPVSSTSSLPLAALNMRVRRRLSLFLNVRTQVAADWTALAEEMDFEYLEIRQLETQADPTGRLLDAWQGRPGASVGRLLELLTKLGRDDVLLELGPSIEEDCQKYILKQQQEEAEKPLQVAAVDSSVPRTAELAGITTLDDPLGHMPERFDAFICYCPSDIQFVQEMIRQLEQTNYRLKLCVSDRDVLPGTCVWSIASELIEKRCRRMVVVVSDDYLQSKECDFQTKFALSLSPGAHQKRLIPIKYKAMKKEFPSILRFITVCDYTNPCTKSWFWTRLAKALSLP
NOD2 RIPK2 PPI: NOD2-RIPK2 protein interaction inhibition; actives 0.38% (n = 360,000); AID 624267; inhibition, % at 4.98 µM; CHO BLA complementation NOD2-RIPK2, CCF4 ratio; in the data active = inhibition above about 21%;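 note: 0% = vehicle only and 100% = reference blocker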
ABHD5 PLIN5 conf: confirmation of human ABHD5-PLIN5 interaction inhibitors; shares compounds with ABHD5-PLIN5 inh; biochemical ABHD5-PLIN5 interaction, luminescence; inhibition, % at 4 µM; actives 67% (n = 2,200); AID 651612; in the data active = inhibition above about 23%;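 note: 0% = DMSO vehicle wells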
HNF4 counter: active in HNF4 split-luciferase counter-screen for ABHD5-PLIN5 inhibitors; actives 77% (n = 2,200); inhibition, % at 4 µM; AID 651674; shares compounds with ABHD5-PLIN5 inh; HNF4 dimerization, luminescence, biochemical;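 active = mean inhibition across replicate wells exceeding the computed hit threshold, cut at about 13% in these data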;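 note: light from luciferase halves that rejoin when HNF4 fusion proteins dimerize; 0% = DMSO only wells and the 100% control is not given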
An asterisk follows results filed as active; / = not tested or not shown.

SMILES | Exocytosis inh | ABHD5-PLIN5 inh | PRMT1 inh | TLR9-MyD88 block | TLR4-MyD88 BLA | NOD2 RIPK2 PPI | ABHD5 PLIN5 conf | HNF4 counter
O=S(=O)(c1ccc(F)cc1)N1CCC(c2nc3ccccc3o2)CC1 | / | / | -1 | / | / | / | / | /
Oc1c(Cl)cc(Oc2cc(Cl)c(O)c(CN3CCOCC3)c2)cc1CN1CCOCC1 | 10 | 1 | -2 | 12 | / | -10 | / | /
CC(=O)NC1CCCCN(Cc2ccc(Cl)cc2)C1=O (configuration not stated) | / | / | -8 | / | / | / | / | /
CC1(S(=O)(=O)O)CC(=O)c2ccccc2C1=O (configuration not stated) | 51 | 29* | -2 | 7 | / | -16 | 42* | 56*
O=C(OCC#CCSc1nnc(-c2cccc3ccccc23)o1)c1ccccc1 | / | / | 2 | / | / | / | / | /
CCCCn1c(N2CCCC2)nc2c1c(=O)[nH]c(=O)n2C | 2 | -2 | 7 | 0 | / | -7 | / | /
Cc1cc(SCC(=O)NC(=O)NCc2ccco2)nc2c(C)cccc12 | 2 | 40* | 17 | -8 | -1 | 11 | 27* | 38*
CC1(C)CC(N=c2cc(-c3ccccc3)oc3ccc(Cl)cc23)CC(C)(C)N1 | 51 | 29* | -4 | 4 | 5 | -10 | 6 | 10
COc1cccc(/C=C/C(=O)c2cccc([N+](=O)[O-])c2)c1 | 0 | 64* | 0 | 1 | -2 | -7 | 97* | 97*
COc1cccc(C(=O)NCC2CCN(C(=O)C(=O)c3cc4ccccc4o3)CC2)c1 | / | / | 1 | / | / | / | / | /
O=C(/C=C/c1ccc([N+](=O)[O-])cc1)c1cccs1 | 0 | 15 | -2 | -8 | / | 7 | / | /
Cc1ccc(-c2csc(NC(=O)C[n+]3cc(-c4ccc(C)cc4)n4c3CCC4)n2)cc1 | 0 | 25* | 1 | 2 | / | -8 | 10 | 3
Cc1ccc(NCc2nc3ccccc3n2CCOc2ccccc2)cc1 | 3 | 26* | 0 | -5 | -7 | -1 | 6 | 2
CCOC(=O)c1ccc(N=c2sc(C(=O)OC)cc(=O)n2-c2ccc(C(=O)OCC)cc2)cc1 | 1 | 34* | 7 | -4 | 2 | 0 | 92* | 88*
COc1ccc(C(CNC(=O)C(CCSC)NC(=O)c2ccccc2OC)N2CCCCC2)cc1 (configuration not stated) | -2 | -1 | -1 | -5 | / | -2 | / | /
COc1ccc(/C(O)=C2\C(=O)C(=O)N(Cc3ccco3)C2c2cc(OC)ccc2OC)cc1 (configuration not stated) | 2 | 29* | 1 | 5 | -15 | 2 | 4 | 2
CCOC(=O)c1c(CC(C)C)csc1NC(=O)COC(=O)c1cnc(C)cn1 | -7 | 2 | -8 | 0 | / | -9 | / | /
O=C(C=Cc1ccccc1O)c1ccccc1O | 6 | 73* | 0 | -7 | / | 5 | 98* | 90*
CCN(CC)C(=O)N1CCN(C)CC1 | -3 | 38* | 7 | 5 | / | -5 | 80* | 37*
CCOC(=O)N1CCN(C(=O)C[C@@H]2C[C@@]3(C(=O)OCC)CCC=C3N(Cc3ccc(Cl)cc3Cl)C2=O)CC1 | 8 | 26* | 1 | / | / | -12 | 35* | -2
O=C1CC(=O)CC(c2ccccc2)C1 | 3 | -3 | 2 | 4 | -15 | -4 | / | /
CCCCCCCCCCOC(=O)Cn1c(COc2ccccc2C)[n+](C)c2ccccc21 | 80* | 24* | / | 14 | / | 22* | 9 | 9
CCOCCCn1c(=NC(=O)c2ccco2)c(C(=O)OCC)cc2c(=O)n3cccc(C)c3nc21 | 10 | 27* | -1 | -12 | / | -2 | 19 | 30*
COc1cc(C(=O)/C=C/c2cccnc2)ccc1O | 6 | 24* | 0 | -7 | / | 0 | 61* | 55*
CC(=O)N1C[C@@H](CO)[C@@H]2C[C@H]1c1ccccc1N2C | / | / | 5 | / | / | / | / | /
SMILES | Exocytosis inh | ABHD5-PLIN5 inh | PRMT1 inh | TLR9-MyD88 block | TLR4-MyD88 BLA | NOD2 RIPK2 PPI | ABHD5 PLIN5 conf | HNF4 counter
CCCc1nc(C)c2c(=O)[nH]c(-c3cc(S(=O)(=O)N4CCN(CC)CC4)ccc3OCC)nn12 | 4 | 62* | 2 | -6 | / | -1 | 68* | 29*
CC(=O)NC(c1cccc([N+](=O)[O-])c1)c1ccc2cccnc2c1O (configuration not stated) | 2 | 1 | 0 | 6 | / | 7 | / | /
C/C(=N\Nc1cc(C)nc(-c2ccccc2O)n1)c1ccccc1 | -1 | -8 | -2 | -5 | -5 | -3 | / | /
CN1C(=O)C2(Nc3ccccc3-c3nc4ccccc4n32)c2ccccc21 (configuration not stated) | 1 | 5 | -1 | 0 | -13 | -7 | / | /
CCC(=O)N(CCC(c1ccc(C)cc1)c1ccco1)Cc1ccco1 (configuration not stated) | 3 | 26* | -4 | 2 | / | -6 | 17 | 12
COc1ccc(CN2[C@@H](CC(C)=O)c3ccc(/C=C/C(C)=O)cc3S2(=O)=O)cc1 | 4 | 35* | 0 | -3 | / | 1 | 70* | 62*
CC1C(c2ccc3c(c2)OCO3)c2cc3c(cc2OC1N1CCOCC1)OCO3 (configuration not stated) | 3 | 8 | 5 | -2 | / | 6 | / | /
O=C(N[C@H](Cc1ccccc1)C(=O)NCC1CCCO1)[C@H]1O[C@@H](n2ccc(=O)[nH]c2=O)[C@H](O)[C@@H]1O (some centres not stated) | / | / | -4 | / | / | / | / | /
Cc1cccc(C)c1NC(=O)C(c1ccnc2ccccc12)n1c(=O)c(-c2ccco2)nc2ccccc21 (configuration not stated) | -1 | 45* | 6 | / | / | -17 | 52* | 13*
CCC1C(=O)N=C(SCC(=O)Nc2cccc3ccccc23)NC1=O (configuration not stated) | 1 | 2 | 18 | 3 | -6 | -1 | / | /
CCCn1cnnc1CNC(=O)[C@@H](Cc1ccccc1)NC(=O)[C@H]1O[C@@H](n2ccc(=O)[nH]c2=O)[C@H](O)[C@@H]1O | / | / | -2 | / | / | / | / | /
O=C(CSc1nnc(-c2cnccn2)n1Cc1ccco1)c1ccc2ccccc2c1 | 2 | 37* | 1 | 3 | -5 | -1 | 16 | 27*
CC(=O)Nc1sc2c(c1-c1nc3ccccc3s1)CCN(C(C)=O)C2 | / | / | 18 | / | / | / | / | /
NC(=O)c1c(N)[nH]c(C(=O)c2ccccc2)c1-c1ccc(Cl)cc1Cl | / | / | 3 | / | / | / | / | /
Nc1c(C(=O)NCc2ccccc2)c2nc3ccccc3nc2n1CCCN1CCOCC1 | 42 | 12 | 0 | -15 | -22 | 2 | / | /
CS(=O)(=O)c1ccc(C(=O)NCCN2C(=O)S/C(=C\c3cccnc3)C2=O)cc1[N+](=O)[O-] | -1 | 56* | 9 | 15 | -4 | 2 | 67* | 44*
CC(C)[C@H](NC(=O)C1CC1)C(=O)N1CCC[C@H]1C(=O)NCCc1ccccc1Cl | / | / | -1 | / | / | / | / | /

Compound activity from PubChem BioAssay.
